Target: Torsin-1A-interacting protein 1 (Homo sapiens) (UniProt Q5JTV8)
Assay: compound microarray binding of lysate hLAP1 – cell lysate, small-molecule microarray, COS7 lysate, 635/667 nm fluorescence, primary screen (AID 1116)
Conditions: 635 nm fluorescence, higher = more signal

Torsin-1A-interacting protein 1 (Homo sapiens), sequence (Q5JTV8 whole entry, looked up): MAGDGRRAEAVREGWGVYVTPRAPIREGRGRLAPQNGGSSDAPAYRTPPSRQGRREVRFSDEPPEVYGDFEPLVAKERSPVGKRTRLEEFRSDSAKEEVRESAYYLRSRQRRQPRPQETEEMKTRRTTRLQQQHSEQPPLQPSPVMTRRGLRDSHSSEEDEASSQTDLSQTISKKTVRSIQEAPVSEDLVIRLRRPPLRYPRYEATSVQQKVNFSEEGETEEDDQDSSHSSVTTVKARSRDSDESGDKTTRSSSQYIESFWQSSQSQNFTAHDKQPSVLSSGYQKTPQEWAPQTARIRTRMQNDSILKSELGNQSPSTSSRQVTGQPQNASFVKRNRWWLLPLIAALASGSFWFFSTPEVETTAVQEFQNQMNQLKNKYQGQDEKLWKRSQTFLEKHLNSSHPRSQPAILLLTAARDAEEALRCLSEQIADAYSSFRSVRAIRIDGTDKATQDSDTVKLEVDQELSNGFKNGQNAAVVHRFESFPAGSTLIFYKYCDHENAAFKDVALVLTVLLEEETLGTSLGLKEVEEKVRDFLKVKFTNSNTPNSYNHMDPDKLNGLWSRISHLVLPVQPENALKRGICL

SMILES	composite z-score
COC(=O)[C@H]1N=C(c2ccc(OCCCO)cc2)O[C@H]1c1ccccc1CN=[N+]=[N-]	0.431
C[N+](C)(C)CCCCNC(=O)[C@H]1C[C@H]2C(=O)NCC(=O)N2[C@H]1c1ccc(O)cc1	0.721
CN(C)CCCCCCNC(=O)[C@@H]1C[C@@H]2C(=O)NCC(=O)N2[C@@H]1c1ccc(O)cc1	1.96
COc1ccc(C#Cc2ccc3c(c2)[C@]2(C(=O)N3)[C@H](c3ccc(OCCO)cc3)N3[C@H](c4ccccc4)[C@H](c4ccccc4)OC(=O)[C@H]3[C@@H]2C(=O)N2CCN(c3ncccn3)CC2)cc1	0.45
[N-]=[N+]=NCc1ccccc1[C@H]1OC(c2ccc(OCCCO)cc2)=N[C@@]1(Cc1ccccc1)C(N)=O	1.76
C#CCOC(=O)N[C@H](C=CCCCC)c1ccccc1	1.51
COc1cccc(C[C@H]2C[C@@H](CO[Si](C(C)C)(C(C)C)C(C)C)N3C(=O)[C@]4(C(C)=O)O[C@]23[C@H]2C(=O)N(C)C(=O)[C@H]24)c1	0.102
C=C(COC)/C(=C/C[C@@H](OC(=O)c1ccncc1)c1cccc(OCCO)c1)c1cc(C(=O)OC)ccc1OC	0.567
C[N+](C)(C)CCCC[C@@H]1NC(=O)[C@@H]2C[C@H](C(=O)NCCCCCNC(=O)CS)[C@H](c3cccc(OCCO)c3)N2C1=O	-0.034
CCCCCCCCCCC(O)C1C=CC2C(=O)NC(=O)C2N1Nc1ccccn1 (stereo unspecified)	-0.0182
CCOC(=O)C[C@H]1[C@H](OC(=O)c2ccc(C(=O)c3ccccc3)cc2)[C@@H](NC(=O)C2CCCCC2)c2cc(OCCCO)ccc2N1C(=O)Cc1ccc(OC)cc1	0.602
COc1ccc([Si](C)(C)[C@@H]2[C@@H](CCO)O[C@]3(C(=O)N(Cc4ccc(N5C(=O)c6ccccc6Oc6ccccc65)cc4)c4ccccc43)[C@H]2C)cc1	-1.06
O=C1O[C@@H](c2ccccc2)[C@@H](c2ccccc2)N2[C@@H](c3ccc(O)cc3)[C@]3(C(=O)Nc4ccc(C#CC5(O)CCCCCC5)cc43)[C@@H](C(=O)N3CCN(c4ncccn4)CC3)[C@H]12	1.18
COCCCNC(=O)[C@@]1(C)c2ccccc2C(=O)N(c2ccc(C)cn2)[C@H]1c1ccc(CO)cc1	1.69
COc1ccc([Si](C)(C)[C@H]2[C@H](CCO)O[C@@]3(C(=O)N(Cc4cccc(N5CCOC5=O)c4)c4ccccc43)[C@@H]2C)cc1	-0.18
O=C(N1CCOCC1)[C@@]1(CCS(=O)(=O)c2ccccc2)COC(c2ccc(OCCCO)cc2)=N1	0.622
COCCOC(=O)N1C(=O)[C@@]2(c3cc(C#Cc4ccc(OC)cc4)ccc31)[C@H](C(N)=O)[C@H]1C(=O)O[C@H](c3ccccc3)[C@H](c3ccccc3)N1[C@@H]2c1ccc(OCCO)cc1	1.09
C=C[C@H](C)[C@H](OC(=O)Nc1ccc(SC)cc1)c1ccc(O)c2ccccc12	-0.0193

SMILES	composite z-score
C=C(CCCC)/C(=C/C[C@H](OC(=O)c1ccncc1)c1ccc(CO)o1)c1cc(C(=O)OC)ccc1OC	0.539
CN1C(=O)C2C=CC(C(O)c3cccc4ccccc34)N(NC(=O)OC(C)(C)C)C2C1=O (stereo unspecified)	2.66
COc1cc2c(cc1OC)CN(C(=O)[C@@H]1[C@H]3C(=O)O[C@H](c4ccccc4)[C@H](c4ccccc4)N3[C@H](c3ccc(OCCO)cc3)[C@@]13C(=O)Nc1ccc(C#CCCO)cc13)CC2	1.33
NCCCCCCNC(=O)[C@H]1C[C@H]2C(=O)N3CCC[C@H]3C(=O)N2[C@H]1c1ccc(O)cc1	0.999
C[C@H]1NC(=O)C([C@@H](C)OCc2ccccc2)NC(=O)[C@@]23C(=O)N[C@@H](Cc4ccccc4)C2[C@H](C)[C@@]2(C)O[C@H]2C3/C=C/CC/C=C/CNC1=O (stereo partly specified)	0.26
O=C1O[C@@H](c2ccccc2)[C@@H](c2ccccc2)N2[C@@H](c3ccc(O)cc3)[C@]3(C(=O)Nc4ccc(C#CC5=CCCCC5)cc43)[C@@H](C(=O)Nc3nc4ccccc4s3)[C@H]12	0.825
CC(C)(C)N1CC=CC23O[C@@H]4C=CCCOC(=O)C4[C@H]2C(=O)N(CCCO)[C@@H]3C1=O (stereo partly specified)	0.0642
CN(C)CCCCNC(=O)[C@H]1C[C@H]2C(=O)N[C@@H](CCCC[N+](C)(C)C)C(=O)N2[C@H]1c1cccc(OCCO)c1	0.116
CCCCC(CC)C(O)C1C=CC2C(=O)NC(=O)C2N1Nc1ccccn1 (stereo unspecified)	0.927
C[N+](C)(C)CCCCCCNC(=O)[C@@H]1C[C@@H]2C(=O)NCC(=O)N2[C@@H]1c1cccc(OCCO)c1	0.602
CCCCC=C[C@@H](NC(=O)CCc1ccccc1)c1ccccc1	1.49
C[N+](C)(C)CCCCCCNC(=O)[C@H]1C[C@H]2C(=O)N3CCC[C@H]3C(=O)N2[C@H]1c1cccc(OCCO)c1	1.67
COc1cccc(C)c1NC(=O)O[C@H]1[C@H](OC(=O)Nc2ccccc2)[C@H](OC(=O)Nc2ccccc2)[C@@H](OC)O[C@@H]1CO	0.0722
CC(C)NC(=O)[C@@]1(Cc2ccccc2I)c2ccccc2C(=O)N(Cc2ccccc2C(F)(F)F)[C@H]1c1ccc(CO)cc1	0.506
COCCCNC(=O)[C@@]1(Cc2ccccc2CN=[N+]=[N-])N=C(c2ccc(OCCCO)cc2)O[C@H]1c1ccccc1N=[N+]=[N-]	0.785
C=C(C)[C@@H]1CC=C(C(O)C2C=CC3C(=O)N(C4CCCCC4)C(=O)C3N2Nc2ccc(OC)cc2)CC1 (stereo partly specified)	0.477
C=CCC(OC(C)=O)[C@@H]1[C@@H](N(Cc2ccc(-c3ccccc3)cc2)C(=O)Cc2ccc(OC)cc2)c2cc(OCCCO)ccc2N1C(=O)c1ccc(-c2ccccc2)cc1 (stereo partly specified)	0.609
CC(C)=CCCC(C)=CC(O)C1C=CC2C(=O)N(c3ccccc3)C(=O)C2N1Nc1ccc([N+](=O)[O-])cc1 (stereo unspecified)	1.08

Source: PubChem BioAssay
